The sample as a whole holds a higher share of hits than the screen did.
KDM5B inhibitor – blocks human KDM5B histone demethylase activity. Q9UGL1. AID 1347165. Potency, µM (highest dose often 57.7 µM), hits mostly inhibitors. KDM5B demethylase, FDH-coupled NADH fluorescence (FDH is formaldehyde dehydrogenase). 220,000 tested, 2.6% active; active = well fitted inhibition curve with a large enough effect; note: 0% is about no effect; nearly all actives have a fitted effect of over 70% in size
Target sequence (Q9UGL1 whole entry, looked up): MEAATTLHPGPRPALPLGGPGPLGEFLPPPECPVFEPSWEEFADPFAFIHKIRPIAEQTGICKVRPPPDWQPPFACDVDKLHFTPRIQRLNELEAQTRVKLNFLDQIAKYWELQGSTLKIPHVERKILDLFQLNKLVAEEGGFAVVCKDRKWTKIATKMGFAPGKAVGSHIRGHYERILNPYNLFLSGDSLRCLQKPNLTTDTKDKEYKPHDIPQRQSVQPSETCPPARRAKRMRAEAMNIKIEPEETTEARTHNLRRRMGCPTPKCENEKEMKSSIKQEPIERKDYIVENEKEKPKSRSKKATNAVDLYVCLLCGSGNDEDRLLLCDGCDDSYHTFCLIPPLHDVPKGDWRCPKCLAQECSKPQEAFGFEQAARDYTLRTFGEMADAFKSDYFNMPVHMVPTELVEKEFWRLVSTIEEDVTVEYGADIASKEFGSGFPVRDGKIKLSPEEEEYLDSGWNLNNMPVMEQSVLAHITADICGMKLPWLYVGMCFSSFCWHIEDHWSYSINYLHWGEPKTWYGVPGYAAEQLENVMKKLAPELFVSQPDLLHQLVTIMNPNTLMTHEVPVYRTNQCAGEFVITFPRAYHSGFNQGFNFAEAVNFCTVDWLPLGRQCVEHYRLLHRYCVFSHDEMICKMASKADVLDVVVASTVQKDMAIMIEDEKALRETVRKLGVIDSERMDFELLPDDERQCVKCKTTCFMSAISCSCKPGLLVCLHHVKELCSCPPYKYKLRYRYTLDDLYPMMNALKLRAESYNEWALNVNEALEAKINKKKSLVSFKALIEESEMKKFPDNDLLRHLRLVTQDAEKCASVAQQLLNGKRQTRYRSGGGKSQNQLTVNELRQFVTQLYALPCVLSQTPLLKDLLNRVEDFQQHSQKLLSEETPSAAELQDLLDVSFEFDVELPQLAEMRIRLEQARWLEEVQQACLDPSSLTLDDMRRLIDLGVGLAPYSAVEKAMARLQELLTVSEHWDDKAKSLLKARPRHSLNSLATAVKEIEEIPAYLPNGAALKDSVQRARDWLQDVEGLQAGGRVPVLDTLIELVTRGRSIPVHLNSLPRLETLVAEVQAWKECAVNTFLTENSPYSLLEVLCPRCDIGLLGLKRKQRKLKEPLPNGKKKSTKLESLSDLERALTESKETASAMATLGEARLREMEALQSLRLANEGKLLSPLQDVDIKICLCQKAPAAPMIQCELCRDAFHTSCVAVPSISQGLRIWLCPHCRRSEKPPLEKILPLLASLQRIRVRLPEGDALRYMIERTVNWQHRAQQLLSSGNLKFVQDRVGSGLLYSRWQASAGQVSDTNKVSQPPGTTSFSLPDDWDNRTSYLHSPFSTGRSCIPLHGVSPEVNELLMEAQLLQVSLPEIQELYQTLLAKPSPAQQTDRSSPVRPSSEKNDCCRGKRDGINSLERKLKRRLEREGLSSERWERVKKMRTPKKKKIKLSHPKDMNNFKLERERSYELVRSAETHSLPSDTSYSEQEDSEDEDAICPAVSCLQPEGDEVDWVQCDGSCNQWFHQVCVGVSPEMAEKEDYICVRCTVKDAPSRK
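KDM5BΔAP (200 nM final) in 50 mM HEPES pH 7.5, 0.01% Tween-20 was preincubated 10 min at RT with compound over a concentration range. Substrate mix (H3K4me3 12.5 µM, α-KG 25 µM, Fe²⁺, ascorbate, NAD⁺, FDH) was added, and NADH fluorescence change over 30 min gave dose-response curves.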
* = called active by the depositor; i = inactive. Potency is the fitted concentration of half-maximal effect.

SMILES	KDM5B inhibitor
CCOCC(=O)N1CCc2nc3cc(-c4ccc(OC)cc4)[nH]n3c(=O)c2C1	25µM*
CCc1cccc(C)c1Nc1c(-c2cccs2)nc2ncccn12	i
CCn1cc(C(=O)N2CCC3(CC2)CN(C2CCC2)CC3CO)cn1 (configuration not stated)	10µM*
Cc1ccsc1CNC(=O)c1cccnc1	i
COc1cccc2cc(C(=O)NCc3nc(-c4ccccc4)no3)oc12	i
O=C(NC1(C(F)(F)F)C(=O)Nc2c1c(=O)[nH]c(=O)n2-c1ccc(F)cc1)c1cccs1 (configuration not stated)	i
Cn1nc(OC(C)(C)C(=O)NCCc2ccccc2)c2cc(CN3CCCC3)ccc21	40µM*
CC(C)C(=O)N1Cc2ccccc2CC2(CCN(CC3CCNC3)C2)C1 (configuration not stated)	i
C(=C\c1ccccc1)/CN1CCN(Cc2nc(COc3ccccc3)no2)CC1	i
CCn1cnnc1CC1CCN(C(=O)c2cc(-c3ccc(C)c(C)c3)nc3ccccc23)CC1	28µM*
O=C(NCCCn1ccnc1)c1ccc(S(=O)(=O)Nc2ccccc2)cc1	i
CC1=C[C@@H](CN2CCN(c3cnccn3)CC2)[C@H](C(C)C)C[C@H]1Cc1nnc(-c2cccnc2)o1	32µM*
OCC1CN(c2ncccn2)CC12CCN(C1CCSCC1)CC2 (configuration not stated)	32µM*
O=C(NC1CCCCC1)c1ccc(N2CC3CC(C2)[C@H]2CCCC(=O)N2C3)nc1 (some centres not stated)	i
COc1ncccc1-c1nc(-c2c(C)noc2C)cc2[nH]c(C)cc12	i
COc1ccc(CCNC(=O)c2noc(-c3ccc(F)cc3)n2)cc1OC	i
CC(C)c1noc(-c2cccn3c(CNC(=O)c4ccc(Cl)cc4)nnc23)n1	25µM*
COc1ccc(NC(=O)N2CCC3(CCNCC3)C2)cc1	i
CC(NC(=O)C1CCN(c2ccc(C#N)cn2)CC1)c1ccc(F)cc1 (configuration not stated)	i
COc1ccc(C(=O)N[C@@H]2CCC[C@@H]2C(=O)NCCc2ccccn2)cn1	i
COc1ccc(OCC(O)Cn2c(NCCc3ccccc3)nc3c2c(=O)n(C)c(=O)n3C)cc1 (configuration not stated)	i
O=C(Nc1cc(C(F)(F)F)ccc1N1CCOCC1)C1CC1	i
CN(C)C(=O)c1cn(CCC#N)nc1-c1cccc(Cl)c1	i
CCN(CC)c1ccc(NC(=O)c2cc3cc(F)ccc3[nH]2)cc1	i
COC(=O)C1=C(C(=O)OC)SC(=C(Cl)C(=S)Oc2ccccc2)S1	i
SMILES	KDM5B inhibitor
CCc1nc(-c2c3n(c(=O)n(Cc4cc(=O)n5ccccc5n4)c2=O)CCCC3)no1	22µM*
CC(C)=CC(=O)Nc1ccc2c(c1)-c1ccccc1C2	i
CNC(=O)c1cccc(-c2cnc3[nH]cc(CC(=O)N(C)C)c3c2)c1	i
O=C(NCCc1noc(-c2ccccc2)n1)C1CCCC1	i
O=c1cc(-c2cccc(Br)c2)oc2ccc(Cl)cc12	i
COc1cccc(C(O)c2nc(C(=O)Nc3ccc(OC)c(OC)c3)c(C)o2)c1 (configuration not stated)	i
CC(C)c1cc(C(=O)N2CCN(c3ncccc3C#N)CC2)n(C)n1	32µM*
CN(CCc1ccncc1)C(=O)c1cc(C2CC2)nc2ccccc12	i
COc1ccc(C(=O)N[C@@H]2CCC[C@@H]2C(=O)NCc2ccc(C)o2)cc1	i
C[C@@]1(O)CCN(Cc2cccc(F)c2F)C[C@H]1N1CCCC1	i
Cc1cc(C(=O)NC2CCN(C(=O)C3CC3)CC2)c2ccc(F)cc2n1	i
COC(=O)c1c(C)[nH]c(C(=O)C(C)Cl)c1C (configuration not stated)	i
Cc1ccc(-c2nnc(Cn3cnc(C#N)n3)o2)cc1	i
CCCc1nnc(C[C@@H]2C[C@@H](C(C)C)[C@H](CNCc3cccnc3)C=C2C)o1	i
Cc1cccc(CSc2nnc(CCCOc3ccc(Cl)cc3Cl)n2C)c1	i
CCCC(=O)Nc1nn2c(CC(C)C)nnc2s1	i
CC(C)C1=NOC2(CCN(Cc3ccc(Cl)cc3)CC2)C1	i
Cc1ccc(CN2CCCn3nc(C)c(-c4ccccc4-c4ccccc4)c32)o1	35µM*
COCCN1C(=O)[C@@H]2C[C@@H](CN2Cc2ccc(Cl)cc2)Oc2ccccc21	i
CCOc1nccnc1NC1CCN(C(=O)NC)CC1	28µM*
COc1cccc(CN2CCC3(CC2)COc2ccccc2C(=O)N3)c1	i
Cc1cccc(NS(=O)(=O)c2cc(NC(=O)Cc3n[nH]c(=O)c4ccccc34)ccc2C)c1	i
Cc1cc(C(=O)NCC2Cn3cccc3CN2C)nn1C (configuration not stated)	25µM*
CC[C@H]1CN(C(=O)c2ccc(F)cc2)CC[C@H]1CC(=O)NCCOC	i
Cc1cccc(C(=O)N2CCC(c3n[nH]c(=O)n3-c3ccccc3)CC2)c1	i

Compound activity as filed in PubChem.
